Screens from PubChem.
A selection: hits, their analogues and other compounds. The true share with any hit is near 1.1%.
HTR5A inv ag – inverse agonist of human HTR5A in OPRM1-OPRD1 counter-screen; AID 504634; inhibition, % at 9.3 µM; HTR5A cell line, luminescence, inverse agonism; hit rate 0.083% among 340,000; P47898; in the data active = inhibition mostly above about 23%, no sharp cut-off; inactive = mostly below about 18%
HTR5A ag – activates human HTR5A in OPRM1-OPRD1 agonist counter-screen. activation, % at 9.3 µM. AID 504692. hit rate 0.61% among 340,000. P47898. HTR5A agonist assay, luminescence, cell-based; in the data active = activation mostly above about 9.5%, no sharp cut-off; inactive = mostly below about 7.6%
OPRM1-OPRD1 inv – inverse agonists of human mu-delta opioid receptor heterodimerization | P35372+P41143 | cell-based MOR-DOR heterodimer luminescence, inverse agonism | inhibition, % at 9.3 µM | hit rate 0.21% among 340,000 | AID 504357; in the data active = inhibition above about 22%, passing the limit was not always enough
Target sequence (P35372 whole entry, looked up): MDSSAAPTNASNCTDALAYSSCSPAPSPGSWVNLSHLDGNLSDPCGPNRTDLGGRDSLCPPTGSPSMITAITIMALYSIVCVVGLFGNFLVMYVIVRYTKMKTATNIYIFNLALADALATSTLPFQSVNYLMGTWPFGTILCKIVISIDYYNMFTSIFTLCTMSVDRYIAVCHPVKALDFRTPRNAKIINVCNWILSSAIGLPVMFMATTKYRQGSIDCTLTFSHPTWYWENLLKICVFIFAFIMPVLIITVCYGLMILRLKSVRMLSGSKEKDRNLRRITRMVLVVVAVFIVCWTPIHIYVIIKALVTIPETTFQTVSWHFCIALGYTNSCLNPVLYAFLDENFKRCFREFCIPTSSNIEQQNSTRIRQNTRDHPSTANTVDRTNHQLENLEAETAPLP
Target sequence (P41143 whole entry, looked up): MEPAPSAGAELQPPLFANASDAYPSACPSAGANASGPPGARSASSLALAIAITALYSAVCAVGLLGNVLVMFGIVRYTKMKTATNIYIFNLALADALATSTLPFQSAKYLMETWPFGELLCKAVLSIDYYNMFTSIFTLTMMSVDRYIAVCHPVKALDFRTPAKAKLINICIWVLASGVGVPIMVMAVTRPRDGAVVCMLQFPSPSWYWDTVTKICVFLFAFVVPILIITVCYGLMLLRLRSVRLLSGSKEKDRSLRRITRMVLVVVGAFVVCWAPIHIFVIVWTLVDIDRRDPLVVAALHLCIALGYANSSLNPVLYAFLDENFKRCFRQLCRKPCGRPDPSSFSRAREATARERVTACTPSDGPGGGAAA
MOR-DOR ag-1 – OPRM1-OPRD1 heterodimerization agonism; hit rate 0.3% among 340,000; activation, % at 9.3 µM; cells, luminescence; AID 504326; P35372+P41143
MOR-DOR ag-2 – counter-screen for HTR5A agonists: OPRM1-OPRD1 heterodimerization agonism; shares compounds with HTR5A ag; hit rate 13% among 800; U2OS counter-screen cells, complementation luminescence, 3 h; AID 504913; activation, % at 9.3 µM
HTR5A ag confirm – confirmation of human HTR5A agonists. shares compounds with HTR5A ag. hit rate 17% among 800. activation, % at 9.3 µM. HTR5A agonist cell assay, luminescence; in the data active = activation above about 17%
Hits are given with their value; . = inactive; / = not tested or not shown. Cut-off read from the data, not from the text of the source, unless noted: active = activation above about 18%; inactive = the rest.

SMILES	HTR5A inv ag	HTR5A ag	OPRM1-OPRD1 inv	MOR-DOR ag-1	MOR-DOR ag-2	HTR5A ag confirm
CCOc1ccc(N2C(=O)CC(NCCc3c[nH]c4ccccc34)C2=O)cc1 (configuration not stated)	.	71	.	.	.	.
COc1ccc(-c2nc(C#N)c(N3CCc4ccccc4C3)o2)cc1OC	.	18	.	.	.	.
Cc1ccccc1N(CC(=O)NCCSc1ccccn1)S(=O)(=O)c1ccccc1	.	.	.	.	/	/
COc1cc(OC)cc(C(=O)Nc2nnc(NC(=S)Nc3ccccc3)s2)c1	.	15.1	.	.	.	.
CC(O)(Cc1ccccn1)Cc1ccccn1	.	.	.	.	/	/
Cc1onc(-c2ccccc2)c1C(=O)N/N=C/c1ccc([N+](=O)[O-])c(O)c1	.	20	.	.	.	.
C/C=C(\C)CN1CCC(n2nccc2NC(=O)CCOc2ccccc2)CC1	.	.	.	.	/	/
Cc1cc(=O)n(C(C)(C)C)c(=O)n1Cc1ccccc1	.	.	.	.	/	/
Cc1sc2ncnc(N3CCCCC3C)c2c1C (configuration not stated)	.	.	.	.	/	/
O=C(N/N=C1\CCCc2ccccc21)c1ccccc1[N+](=O)[O-]	.	14.9	.	.	.	.
CSc1nnc(-c2ccccc2Cl)n1N	.	.	.	.	/	/
Cc1cccc(OC(C)C(=O)Nc2ccc(N3CCCCC3)cc2)c1 (configuration not stated)	.	.	.	.	/	/
Cc1ccc(C)c(NC(=O)C(Sc2nc3ccc(C)cc3[nH]2)c2ccccc2)c1 (configuration not stated)	.	.	.	.	/	/
C/C(=N/NS(=O)(=O)c1ccc(C)cc1C)c1ccc2c(c1)OCO2	.	20	.	.	.	.
CC(C)(C)OC(=O)N[C@@H](C(=O)OC(C)(C)C)c1ccccc1	.	25.3	.	.	.	.
CC1(C)Cc2c(C#N)c(SCCC#N)nc(N3CCOCC3)c2CS1	.	15	.	.	.	.
O=C(NNC(=S)Nc1ccccc1)c1cccc(Br)c1	.	18	.	.	.	.
COC(=O)CCCC1=CC2=C(c3ccccc3)C(=O)C(C)(OC(=O)C3CCCC3)C(=O)C2=CN1CCc1c[nH]c2ccccc12 (configuration not stated)	.	14.7	.	.	.	.
Cc1ccc(NC(=O)CCCc2ccccc2)c([N+](=O)[O-])c1	.	.	.	.	/	/
OC(CCN1CC2CCC(CC2)C1)(Cc1ccccc1)c1ccco1 (configuration not stated)	.	.	.	.	/	/
NC(=O)c1cc([N+](=O)[O-])ccc1NCc1ccc(O)cc1	.	.	.	.	/	/
CC(Oc1cccc(F)c1)C(=O)Nc1ccc(N2CCOCC2)cc1 (configuration not stated)	.	17	.	.	.	.
COc1ccc(C(=O)N2CCN(c3ccccc3Cl)CC2)cc1S(=O)(=O)NC1CC1	.	17.8	.	.	95.7	.
CCc1cc[n+](-c2nc3ccccc3nc2C(=C=[N-])C#N)cc1	.	15.8	.	.	.	.
C=CCNC(=O)c1onc(CSc2ccc(F)cc2)c1C(=O)NCC=C	.	22	.	.	.	.
SMILES	HTR5A inv ag	HTR5A ag	OPRM1-OPRD1 inv	MOR-DOR ag-1	MOR-DOR ag-2	HTR5A ag confirm
O=C(CNC(=O)c1cccc(Cl)c1)NCCCSc1ccccc1	.	.	.	.	/	/
COc1ccc(C)cc1NC(=O)CN1CCN(S(=O)(=O)c2ccc(Cl)cc2)CC1	.	.	.	.	/	/
O=c1[nH]nc(Br)c(=O)n1C(c1ccccc1)c1ccccc1	.	.	.	.	/	/
CC(C)(C)c1ccc(C(=O)OCC(=O)N2CCC(c3ccccc3)=N2)cc1	.	.	.	.	/	/
COc1ccc(C2c3cc(OC)c(OC)cc3CCN2C(=O)c2ccccc2Br)cc1OC (configuration not stated)	.	.	.	.	/	/
COc1cc(OC)cc(-c2nc3ccccc3c(=O)n2OC(=O)c2ccccc2C)c1	.	21.8	.	.	.	.
COc1ccc(S(=O)(=O)/N=C2/C=CC(=O)C(C)=C2C)cc1	.	.	.	.	/	/
COCCN(C(=O)COC(=O)C12CC3CC(CC(C3)C1)C2)c1c(N)n(Cc2ccccc2)c(=O)[nH]c1=O	.	.	.	.	/	/
Cc1ccc(-c2cc(C(=O)NCCN3CCOCC3)c3ccccc3n2)o1	.	.	.	.	/	/
COc1cc(C(=O)NCC(=O)N/N=C/c2ccc(OC(=O)c3ccco3)cc2)cc(OC)c1OC	.	22	.	.	.	.
COc1ccccc1-c1cccc([C@@H]2C[C@H]3[C@@H](CN2)CON3C)c1	.	.	.	.	/	/
CCn1ncc(/C=N\NC(=O)c2csc3ccccc23)c1C	.	18.2	.	.	49.4	.
Cc1ccc2nc(-c3ccccc3O)c(Nc3ccc4c(c3)OCCO4)n2c1	.	20	.	.	.	37
CCN(CC)CCN(C(=O)CCS(=O)(=O)c1ccccc1)c1nc2cc(C)cc(C)c2s1	.	.	.	.	/	/
O=S(=O)(Nc1cccc(-c2ccc3nncn3n2)c1)c1ccccc1F	.	20	.	.	18	.
CC1=NN(c2ccc(C)cc2)C(=O)/C1=C\C=C\c1ccccc1	.	.	.	.	/	/
COc1ccc(C(=O)Nc2ccc(OC)c([N+](=O)[O-])c2)cc1Br	.	.	.	.	/	/
Cc1cccc(C(=O)NNC(=O)c2c(O)c3ccccc3n(C)c2=O)c1	.	18.9	.	.	.	.
O=C(COC(=O)/C=C/c1cccc(Br)c1)NC1CCCC1	.	.	.	.	/	/
Cc1ccc2nc(-c3ccc(O)cc3)c(Nc3ccc4c(c3)OCCO4)n2c1	.	22	.	.	.	58
CCOc1c(Cl)cc(CNCC(O)c2ccccc2)cc1OC (configuration not stated)	.	.	.	.	/	/
CN(C)Cc1c(O)ccc2occ(C(=O)c3ccccc3)c12	.	19	.	.	.	47
O=C(COC(=O)c1ccc(Cl)c(Cl)c1)NC1CCCC1	.	.	.	.	/	/
COc1ccc(CNC(=O)COC(=O)[C@H](Cc2ccccc2)NC(=O)c2cccs2)cc1	.	.	.	.	/	/
CCOc1ccccc1N(CC(=O)NCCSc1ccccn1)S(=O)(=O)c1ccc(C)cc1	.	29.8	.	.	.	.
SMILES	HTR5A inv ag	HTR5A ag	OPRM1-OPRD1 inv	MOR-DOR ag-1	MOR-DOR ag-2	HTR5A ag confirm
CCC(CC)C(=O)OCC(=O)C1(O)CCC2C3CCC4=CC(=O)CCC4(C)C3C(O)CC21C (configuration not stated)	.	.	.	.	/	/
C=C1C(=O)OC2CC1C(O)CC(C)=CCCC(C)=CC(O)CC2C (configuration not stated)	.	18.4	.	.	.	.
C=CCN=C(NC#N)SCC(=O)NC(C)(C)C	.	17.1	.	.	20.0	.
COc1ccc(Cl)cc1Nc1nc(C)nc2c1nnn2Cc1ccccc1	.	.	.	.	/	/
COc1ccc(/C=C2/SC(=S)N(CCCC(=O)N3CCN(C)CC3)C2=O)cc1	.	.	.	.	/	/
COCCN(C(=O)COC(=O)c1ccc(C)o1)c1c(N)n(Cc2ccccc2)c(=O)[nH]c1=O	.	.	.	.	/	/
COc1cccc(OCc2cc(C3Nc4ccccc4C(=O)N3Cc3ccco3)ccc2OC)c1 (configuration not stated)	.	.	.	.	/	/
Cc1ccc(C)c(NC(=O)COC(=O)c2ccc(S(=O)(=O)N3CCCCC3)cc2)c1	.	.	.	.	/	/
